Assay results taken from PubChem BioAssay (EPA / NIEHS).
Inconclusive results are not listed. Activity calls are given as the source filed them. Rule for the calls: active = hit-call score of the fitted dose curve at least 0.9, where 1 is the maximum; inconclusive = response in the unintended direction; inactive = score below 0.9.

Key:
[1] = TOX21_p53_BLA_p2_viability: Viability Assessment in the Tox21 HCT-116 p53 Agonism Beta-lactamase Assay, Phase 2 (AID 2283591);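 note: compound exposure lasted 16 h at 37 °C; actives lower the ATP signal meaning cytotoxicity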
Method in brief: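 HCT116 p53-bla cells, 4000/well, dosed after 5 h plating (217-fold dilution of DMSO stocks) and incubated 16 h at 37C. Viability taken as cellular ATP by CellTiter-Glo luminescence after 30 min RT; signal loss marks cytotoxicity.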

[2] = target: Cellular tumor antigen p53 (Homo sapiens) (UniProt P04637); experiment: TOX21_p53_BLA_p2_ratio: Tox21 HCT-116 p53 Agonism Beta-lactamase Assay, Ratio, Phase 2 (AID 2283592)
Cellular tumor antigen p53 (Homo sapiens), sequence (P04637 whole entry, looked up): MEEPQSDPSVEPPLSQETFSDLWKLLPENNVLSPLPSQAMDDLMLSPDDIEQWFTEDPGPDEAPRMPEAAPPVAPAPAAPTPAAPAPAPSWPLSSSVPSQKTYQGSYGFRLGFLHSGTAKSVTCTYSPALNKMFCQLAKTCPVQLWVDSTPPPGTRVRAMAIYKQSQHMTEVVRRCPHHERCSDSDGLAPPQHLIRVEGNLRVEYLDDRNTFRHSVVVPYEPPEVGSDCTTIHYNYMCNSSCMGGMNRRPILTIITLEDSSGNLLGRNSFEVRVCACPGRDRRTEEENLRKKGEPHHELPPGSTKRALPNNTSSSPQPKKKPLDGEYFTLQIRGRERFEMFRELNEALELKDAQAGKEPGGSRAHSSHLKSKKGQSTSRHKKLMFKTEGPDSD
Method in brief: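 HCT116 p53-bla; 4000 cells/well; 5 h pre-incubation; cpd in DMSO, 217-fold dilution; 16 h 37C/5% CO2; CCF4-AM 2 h RT; Ex 405, Em 460/530 ratio; DMSO = baseline; positive fitting direction.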

[3] = TOX21_p53_BLA_p3_viability: Viability Assessment in the Tox21 HCT-116 p53 Agonism Beta-lactamase Assay, Phase 3 (AID 2283593);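 note: cells exposed to compound for 16 h before reading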
Method in brief: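 HCT116 cells, 4000/well, dosed 5 h after plating by pin transfer (217-fold dilution from DMSO stock) and incubated 16 h at 37C, 5% CO2. Viability read as ATP luminescence with CellTiter-Glo after 30 min at room temperature.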

[4] = target: Cellular tumor antigen p53 (Homo sapiens) (UniProt P04637); experiment: TOX21_p53_BLA_p3_ratio: Tox21 HCT-116 p53 Agonism Beta-lactamase Assay, Ratio, Phase 3 (AID 2283596)
Method in brief: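 HCT116 p53-bla cells (4000/well) given compound in DMSO (217-fold dilution) after 5 h, incubated 16 h at 37C. CCF4-AM substrate 2 h at room temperature; 460/530 nm emission ratio, gain fitted against DMSO.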

[5] = TOX21_p53_BLA_p4_viability: Viability Assessment in the Tox21 HCT-116 p53 Agonism Beta-lactamase Assay, Phase 4 (AID 2283597);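 note: hits lower the luminescence signal meaning cytotoxicity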
Method in brief: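 Cells plated, 5 h pre-incubation; DMSO compounds pinned (217-fold dilution); 16 h, 37C/5% CO2; CCF4-AM 2 h RT; CellTiter-Glo 30 min RT; luminescence read.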

[6] = target: Cellular tumor antigen p53 (Homo sapiens) (UniProt P04637); experiment: TOX21_p53_BLA_p5_ratio: Tox21 HCT-116 p53 Agonism Beta-lactamase Assay, Ratio, Phase 5 (AID 2283599)
Method in brief: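 HCT-116 p53-bla cells (4000/well) plated 5 h, dosed with compound (217-fold DMSO dilution) for 16 h at 37 C; CCF4-AM substrate 2 h at room temperature. Activity is the 460/530 nm emission ratio (405 nm excitation), fitted in gain-of-signal direction versus DMSO.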

[7] = TOX21_p53_BLA_p5_viability: Viability Assessment in the Tox21 HCT-116 p53 Agonism Beta-lactamase Assay, Phase 5 (AID 2283600)
Method in brief: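 4000 cells/well; 5 h pre-incubation; DMSO compounds pin-transferred, 217-fold dilution; 16 h, 37C/5% CO2; CCF4-AM 2 h RT; CellTiter-Glo 30 min RT; luminescence.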

[8] = target: Cellular tumor antigen p53 (Homo sapiens) (UniProt P04637); experiment: TOX21_p53_BLA_p4_ratio: Tox21 HCT-116 p53 Agonism Beta-lactamase Assay, Ratio, Phase 4 (AID 2283601)
Method in brief: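 HCT-116 p53 beta-lactamase reporter cells (4000/well) preincubated 5 h, then compound (217-fold dilution of DMSO stock) for 16 h at 37C. CCF4-AM substrate added 2 h at room temperature; 460/530 nm emission ratio fitted upward versus DMSO.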

C[C@]12CC[C@H](O)C[C@H]1CC[C@@H]1[C@@H]2CC[C@]2(C)[C@@H](c3ccc(=O)oc3)C[C@H]3O[C@]132
AC50 [1]: 0.859 µM (active)
outcome [2]: inactive
AC50 [3]: 0.978 µM (active)
outcome [4]: inactive
AC50 [5]: 1.23 µM (active)
outcome [6]: inactive
AC50 [7]: 1.04 µM (active)
outcome [8]: inactive

O=c1ccc2cc(O[C@@H]3O[C@H](CO)[C@@H](O)[C@H](O)[C@H]3O)c(O)cc2o1
outcome [1]: inactive
AC50 [2]: 10.3 µM (active)
outcome [3]: inactive
AC50 [4]: 12 µM (active)
outcome [5]: inactive
AC50 [6]: 10.3 µM (active)
outcome [7]: inactive

[Cl][Hg][c]1ccccc1
AC50 [1]: 0.576 µM (active)
AC50 [2]: 0.553 µM (active)
AC50 [3]: 2.88 µM (active)
AC50 [4]: 8.93 µM (active)
AC50 [5]: 0.624 µM (active)
AC50 [6]: 10.9 µM (active)
AC50 [7]: 2.95 µM (active)

O=C(N/N=C/c1ccc([N+](=O)[O-])o1)c1cc([N+](=O)[O-])cc([N+](=O)[O-])c1O
outcome [1]: inactive
outcome [2]: inactive
outcome [3]: inactive
outcome [4]: inactive
AC50 [5]: 23 µM (active)
outcome [6]: inactive
outcome [7]: inactive
outcome [8]: inactive

ClCCOCOCCCl
outcome [1]: inactive
outcome [2]: inactive
outcome [3]: inactive
outcome [4]: inactive
outcome [5]: inactive
outcome [6]: inactive
outcome [7]: inactive

CN1CCN=C(c2ccccc2)c2cc(Cl)ccc21
outcome [1]: inactive
AC50 [2]: 0.000141 µM (active)
outcome [3]: inactive
outcome [4]: inactive
outcome [5]: inactive
AC50 [6]: 0.000104 µM (active)
AC50 [7]: 0.000386 µM (active)
AC50 [8]: 2.67e-05 µM (active)

OC(O)C(Cl)(Cl)Cl
outcome [1]: inactive
outcome [2]: inactive
outcome [3]: inactive
outcome [4]: inactive
outcome [5]: inactive
outcome [6]: inactive
outcome [7]: inactive
outcome [8]: inactive

CCC1(CC)C(=O)NC(=O)N(C)C1=O
outcome [1]: inactive
outcome [2]: inactive
outcome [3]: inactive
outcome [4]: inactive
outcome [5]: inactive
outcome [6]: inactive

S=C=Nc1cccc2ccccc12
outcome [1]: inactive
AC50 [2]: 38.5 µM (active)
outcome [3]: inactive
outcome [4]: inactive
outcome [5]: inactive
outcome [6]: inactive
outcome [7]: inactive
AC50 [8]: 32.4 µM (active)

C[C@H]1CC[C@]2(NC1)O[C@H]1C[C@H]3[C@@H]4CC[C@H]5C[C@@H](O[C@@H]6O[C@H](CO)[C@H](O[C@@H]7O[C@H](CO)[C@@H](O)[C@H](O[C@@H]8OC[C@@H](O)[C@H](O)[C@H]8O)[C@H]7O[C@@H]7O[C@H](CO)[C@@H](O)[C@H](O)[C@H]7O)[C@H](O)[C@H]6O)CC[C@]5(C)[C@H]4CC[C@]3(C)[C@H]1[C@@H]2C
AC50 [1]: 4.84 µM (active)
AC50 [2]: 31.4 µM (active)
AC50 [3]: 5.23 µM (active)
AC50 [4]: 29.4 µM (active)
AC50 [5]: 4.05 µM (active)
AC50 [6]: 30.3 µM (active)
AC50 [7]: 6.08 µM (active)
AC50 [8]: 24 µM (active)

CC[C@H](N)c1ccccc1
outcome [1]: inactive
outcome [2]: inactive
outcome [3]: inactive
outcome [4]: inactive
outcome [5]: inactive
outcome [6]: inactive

CC(Cl)C(=O)O (stereo not given)
outcome [1]: inactive
outcome [2]: inactive
outcome [3]: inactive
outcome [4]: inactive
outcome [5]: inactive
outcome [6]: inactive
outcome [7]: inactive

Oc1ccc(C(=C(Cl)Cl)c2ccc(O)cc2)cc1
outcome [1]: inactive
AC50 [2]: 41.2 µM (active)
outcome [3]: inactive
outcome [4]: inactive
AC50 [5]: 77.7 µM (active)
outcome [6]: inactive
outcome [7]: inactive
AC50 [8]: 72.4 µM (active)

COC(=O)[C@]12CCC(C)(C)C[C@H]1[C@H]1C(=O)C=C3[C@@]4(C)C=C(C#N)C(=O)C(C)(C)[C@@H]4CC[C@@]3(C)[C@]1(C)CC2
AC50 [1]: 1.83 µM (active)
AC50 [2]: 29.2 µM (active)
AC50 [3]: 1.37 µM (active)
AC50 [4]: 15.3 µM (active)
AC50 [5]: 1.99 µM (active)
AC50 [6]: 31.7 µM (active)
AC50 [7]: 2.57 µM (active)
AC50 [8]: 7.4 µM (active)

CCCCCCCCCCCCCCCCCCn1cc[n+](C)c1
outcome [1]: inactive
AC50 [2]: 8.42 µM (active)
outcome [3]: inactive
outcome [4]: inactive
outcome [5]: inactive
outcome [6]: inactive

CCC(C)(S(=O)(=O)CC)S(=O)(=O)CC
outcome [1]: inactive
outcome [2]: inactive
outcome [3]: inactive
outcome [4]: inactive
outcome [5]: inactive
outcome [6]: inactive
outcome [7]: inactive
outcome [8]: inactive

CCNc1nc(NC(C)C)nc(OC)n1
outcome [1]: inactive
outcome [2]: inactive
outcome [3]: inactive
outcome [4]: inactive
outcome [5]: inactive
outcome [6]: inactive
outcome [7]: inactive

CNC(=O)Oc1ccccc1C(=O)Nc1ccccc1
outcome [1]: inactive
outcome [2]: inactive
outcome [3]: inactive
outcome [4]: inactive
outcome [5]: inactive
outcome [6]: inactive
outcome [7]: inactive
outcome [8]: inactive

F/C(COc1ccc2c(c1)[nH]c1ccccc12)=C1/CN2CCC1CC2
outcome [1]: inactive
outcome [2]: inactive
outcome [3]: inactive
outcome [4]: inactive
AC50 [5]: 27.3 µM (active)
outcome [6]: inactive
outcome [7]: inactive
outcome [8]: inactive

CN[C@@]1(c2ccccc2Cl)CCCCC1=O
outcome [1]: inactive
outcome [2]: inactive
outcome [3]: inactive
outcome [4]: inactive
outcome [5]: inactive
outcome [6]: inactive
outcome [7]: inactive
outcome [8]: inactive

CCCCCc1cc(O)c2c(c1)OC(C)(C)c1ccc(C)cc1-2
AC50 [1]: 14.4 µM (active)
AC50 [2]: 22.3 µM (active)
AC50 [3]: 30.1 µM (active)
AC50 [4]: 34.4 µM (active)
AC50 [5]: 14.9 µM (active)
AC50 [6]: 23.9 µM (active)
AC50 [7]: 19.8 µM (active)
AC50 [8]: 29.9 µM (active)

Oc1cc(Cl)c(Cl)c(Cl)c1Cl
outcome [1]: inactive
AC50 [2]: 5.97 µM (active)
AC50 [3]: 22.3 µM (active)
AC50 [4]: 6.58 µM (active)
outcome [5]: inactive
AC50 [6]: 7.24 µM (active)
outcome [7]: inactive
AC50 [8]: 7.69 µM (active)
